KCNQ2 block: inhibitors of rat KCNQ2 potassium channel. O88943. CHO-K1 KCNQ2, FluxOR thallium flux, 20 min; active compounds read low. B-score at 10 µM. hit rate 1.1% among 310,000. AID 2156;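 active means fluorescence ratio B-score at most minus 3 library SDs, with starting brightness B-score within 2 library SDs, cut at about -5.5 in these data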
Target sequence (O88943 whole entry, looked up): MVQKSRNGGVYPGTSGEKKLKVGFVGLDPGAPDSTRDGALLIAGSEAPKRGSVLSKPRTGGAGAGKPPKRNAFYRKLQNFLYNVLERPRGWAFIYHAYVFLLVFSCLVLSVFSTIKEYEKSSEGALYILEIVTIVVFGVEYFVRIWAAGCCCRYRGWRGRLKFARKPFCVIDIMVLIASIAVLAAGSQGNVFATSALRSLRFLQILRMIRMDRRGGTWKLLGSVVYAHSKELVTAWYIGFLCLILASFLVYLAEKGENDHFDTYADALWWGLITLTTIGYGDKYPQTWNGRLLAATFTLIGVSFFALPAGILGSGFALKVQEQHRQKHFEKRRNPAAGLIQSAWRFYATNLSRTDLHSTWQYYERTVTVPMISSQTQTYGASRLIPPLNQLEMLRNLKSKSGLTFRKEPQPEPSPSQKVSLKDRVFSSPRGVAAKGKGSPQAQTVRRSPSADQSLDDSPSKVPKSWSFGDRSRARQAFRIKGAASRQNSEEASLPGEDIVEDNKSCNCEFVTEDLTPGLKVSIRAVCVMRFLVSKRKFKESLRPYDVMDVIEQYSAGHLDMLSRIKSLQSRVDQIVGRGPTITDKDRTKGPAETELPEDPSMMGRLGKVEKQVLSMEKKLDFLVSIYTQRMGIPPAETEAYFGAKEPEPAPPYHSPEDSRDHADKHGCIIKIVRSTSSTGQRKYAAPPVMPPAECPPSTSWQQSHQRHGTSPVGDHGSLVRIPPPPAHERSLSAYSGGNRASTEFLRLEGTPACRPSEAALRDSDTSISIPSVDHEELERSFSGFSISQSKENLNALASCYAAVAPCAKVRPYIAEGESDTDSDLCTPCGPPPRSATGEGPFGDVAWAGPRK
KCNQ2 pot: KCNQ2 (rat) channel potentiation; B-score at 10 µM; CHO-K1 KCNQ2, FluxOR thallium flux fluorescence; active compounds read high; hit rate 0.54% among 310,000; O88943; AID 2239;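 active means fluorescence ratio B-score at least 3 SD of library B-scores, with initial fluorescence B-score within 3 of them, cut at about 5.3 in these data; same plate scores as AID 2156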;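 further: B-score of peak minus minimum over baseline fluorescence ratio after K+ and Tl+ stimulus; positive B-score means potentiation of KCNQ2 with more thallium influx and brighter signal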
Kir21 conf inh: confirmation of mouse Kir2.1 potassium channel inhibitors | shares compounds with KCNQ2 pot | Kir2.1-expressing cells, FluxOR thallium flux fluorescence; active compounds read low | AID 2032 | hit rate 41% among 2,300 | Tl flux remaining, % of negative control (active compounds read low), % at 10 µM;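 active means Primary-screen hit whose thallium flux fell at least 3 control SD below untreated wells in both duplicates, with normal baseline fluorescence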
HEK293 ctr: parental HEK293 activity in Kir2.1 inhibitor counter-screen; shares compounds with KCNQ2 pot; parental HEK293 cells, FluxOR thallium flux fluorescence; 0% = unstimulated blank wells; AID 2105; hit rate 19% among 2,300; FluxOR signal as % of negative control (100 = no effect), % at 10 µM;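 active means dye signal at least 3 control SD above or below untreated wells in both duplicates, raw fluorescence within 3, either direction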;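 further: percent is based on the flux ratio of peak minus minimum fluorescence over baseline F0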
CHO-K1 ctr: alters thallium flux in parental CHO-K1 cells, KCNQ2 counter-screen. activity increase over 3SD of controls, % at 10 µM. AID 2282. shares compounds with KCNQ2 pot. hit rate 43% among 1,200. FluxOR thallium flux fluorescence; zero = vehicle mean+3SD, 100% = vehicle-minus-blank window;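 active means signal rise of at least 3 SD above the untreated control mean, in both duplicate wells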;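 further: counter screen of KCNQ2 potentiator hits so any rise reflects channel-independent effects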
KCNQ1 sel pot: selectivity of KCNQ2 potentiators: effect on human KCNQ1 | shares compounds with KCNQ2 pot | CHO KCNQ1 stable, FluxOR thallium flux fluorescence; beyond 3SD, as % of vehicle-control signal | hit rate 28% among 1,200 | activation over 3SD threshold, % at 10 µM | AID 2283;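 active means fluorescence ratio rise of at least 3 SD of vehicle wells above their mean, in both replicate wells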
KCNQ2 pot confirm: confirmation of rat KCNQ2 potassium channel potentiators; shares compounds with KCNQ2 pot; CHO-KCNQ2 cells, FluxOR thallium flux fluorescence; potentiation, less the hit threshold, % at 10 µM; hit rate 68% among 1,200; AID 2287;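 active means fluorescence ratio rising 3 SD or more over the vehicle control mean in both replicates, plus primary screen hit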;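 further: peak minus minimum thallium fluorescence divided by baseline after K/Tl stimulus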
Kir21 spec: tests whether KCNQ2 potentiators also affect mouse Kir2.1; HEK293 Kir2.1, FluxOR thallium flux fluorescence; activity over 3SD threshold, % at 10 µM; shares compounds with KCNQ2 pot; hit rate 2% among 1,200;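 active means fluorescence ratio rise of at least 3 SD above the vehicle-control mean, seen in both replicates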
KCNQ2 W236L pot: KCNQ2 potentiators acting on retigabine-insensitive rat KCNQ2 W236L mutant; CHO KCNQ2-W236L, automated patch clamp current; hit rate 10% among 940; AID 2558; current increase over 3SD of negative controls (%), active compounds read high, % at 25 µM; shares compounds with KCNQ2 pot;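 active means current increase at least 3 SD of the untreated controls above them in both duplicate recordings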
Numbers stand for hits; 0 = inactive; - = no result given. This is a sample that favours compounds with a hit; in the whole collection about 1.6% have one here.

SMILES	KCNQ2 block	KCNQ2 pot	Kir21 conf inh	HEK293 ctr	others
COC(=O)c1ccc(Oc2nc(NC(C)C)nc(N(C)C)n2)cc1	0	11	0	0	CHO-K1 ctr=0;KCNQ1 sel pot=0;KCNQ2 pot confirm=0;Kir21 spec=0
COc1ccc(OC)c(NC(=O)C(=O)NNC(=O)COc2ccc(Br)cc2C)c1	0	17	0	350%	CHO-K1 ctr=0;KCNQ1 sel pot=12;KCNQ2 pot confirm=68;Kir21 spec=0;KCNQ2 W236L pot=0
CCOC(=O)N1CCC(N(CCCOC)C(=O)Nc2cccc(OC)c2)CC1	0	-	-	-
Cc1ccc(OCC(=O)NC2CCCCCC2)cc1C	0	6.5	0	0	CHO-K1 ctr=0;KCNQ1 sel pot=0;KCNQ2 pot confirm=2.0;Kir21 spec=0;KCNQ2 W236L pot=0
COc1ccccc1NCC(O)Cn1c2ccccc2c2ccccc21 (configuration not stated)	0	0	-	-
Cc1c(C(=O)O)oc2ccc(S(=O)(=O)N3CCCC3)cc12	0	-	-	-
CC(=O)Nc1sc2c(c1C(c1ccccn1)N1CCCC1)CCCC2 (configuration not stated)	0	0	-	-
N#CC1=C(N)N(c2ccccc2)C(c2ccco2)C1(C#N)C#N (configuration not stated)	0	-	-	-
COc1ccc2cc(-c3[nH]ncc3CN3CCCC3c3nonc3C)ccc2c1 (configuration not stated)	0	-	-	-
Cc1ccc(N2NC(=O)/C(=C\c3cc4c(cc3[N+](=O)[O-])OCO4)C2=O)cc1C	0	-	76%	0
COc1ccc(N2CCOCC2)c(NC(=O)COc2cccc(C)c2C)c1	0	-	-	-
O=C(NC(=S)NCCC1=CCCCC1)c1ccco1	0	11.9	0	229.0%	CHO-K1 ctr=0;KCNQ1 sel pot=0;KCNQ2 pot confirm=33.6;Kir21 spec=0;KCNQ2 W236L pot=0
S=c1[nH]cnc2sc(-c3ccccc3)cc12	0	24	0	0	CHO-K1 ctr=0;KCNQ1 sel pot=0;KCNQ2 pot confirm=70.5;Kir21 spec=0;KCNQ2 W236L pot=0
CC(C)CC(NC(=O)C1CCCCC1)C(=O)NC(C)c1ccccc1 (configuration not stated)	0	18	0	0	CHO-K1 ctr=3.7;KCNQ1 sel pot=0;KCNQ2 pot confirm=29;Kir21 spec=0;KCNQ2 W236L pot=0
O=C(O)c1ccccc1C(=O)Nc1ccc(Oc2cccc3ccccc23)cc1	0	0	-	-
OCCC1CN(Cc2ccc3nsnc3c2)CCN1CCc1ccccc1 (configuration not stated)	0	0	-	-
O=C(CSc1nc2ccc(Cl)cc2[nH]1)NCc1ccco1	0	0	-	-
COCCNc1c(-c2ccc(OC)cc2)nc2ccc(Cl)cn12	0	-	-	-
N=c1c2c(-c3ccccc3)c(-c3ccccc3)n(Cc3ccco3)c2ncn1CCCN1CCOCC1	0	-	-	-
COc1ccccc1C(CCN(Cc1cccs1)C(C)=O)c1ccco1 (configuration not stated)	0	-	-	-
Cc1cc(C(=O)Nn2c(-c3ccncc3)nc3ccccc3c2=O)ccc1[N+](=O)[O-]	0	-	-	-
O=C(Oc1ccccc1)n1c(=S)oc2ccccc21	0	0	-	-
Cc1ccc(C(C)NC(=O)Cc2cccs2)c(C)c1 (configuration not stated)	0	0	-	-
CC(=O)c1ccc(NC(=O)C(C)OC(=O)c2cccc(-n3cnnn3)c2)cc1 (configuration not stated)	0	0	-	-
O=C(CC1C(=O)NCCN1Cc1ccc(Cl)c(F)c1)NC1CCC1 (configuration not stated)	0	0	-	-
SMILES	KCNQ2 block	KCNQ2 pot	Kir21 conf inh	HEK293 ctr	others
C=CCc1cccc(/C=N/NC(=O)c2ccc3nc[nH]c3c2)c1O	0	0	-	-
Cc1cccc(C(=O)N2CCNC(=O)C2CC(=O)Nc2cccc(Cl)c2)c1 (configuration not stated)	0	0	-	-
COc1ccc2oc(C(=O)OCC(=O)Nc3ccc(NC(C)=O)cc3)c(C)c2c1	0	-	-	-
CCCN1CCN(C(=O)C2CCN(c3ncnc4c3nc3n4CCCCC3)CC2)CC1	0	-	-	-
O=C(CC1(c2ccc(Cl)cc2)C2CC3CC(C2)CC1C3)NCCO (configuration not stated)	0	5.4	0	0	CHO-K1 ctr=48;KCNQ1 sel pot=72;KCNQ2 pot confirm=14;Kir21 spec=0;KCNQ2 W236L pot=0
O=C(NNC1=C(C(=O)C(F)(F)F)CCC1)c1ccccc1Cl	0	19	0	0	CHO-K1 ctr=0;KCNQ1 sel pot=0;KCNQ2 pot confirm=74;Kir21 spec=0;KCNQ2 W236L pot=0
COc1ccccc1N1CCN(C(=O)COc2ccc(Cl)cc2Br)CC1	0	-	-	-
CC(=O)Nc1ccc2c(c1)CCc1ccccc1-2	0	-	-	-
CCOc1ccc(NC(=O)Cc2ccc(NC3=NC4CS(=O)(=O)CC4S3)cc2)cc1 (configuration not stated)	0	17.3	0	0	CHO-K1 ctr=8.6;KCNQ1 sel pot=0;KCNQ2 pot confirm=0;Kir21 spec=0
COc1ccc(OCc2cc(C(=O)N(C)Cc3cc(C4CC4)n[nH]3)no2)c(Cl)c1	0	-	-	-
Cc1ccc(-c2csc(N=C(N)N)n2)c(C)c1	0	-	40%	0
COc1ccc2oc(C(=O)OCC(=O)N(C)CC(=O)Nc3ccc(C)cc3)c(C)c2c1	0	7.4	0	0	CHO-K1 ctr=32;KCNQ1 sel pot=0;KCNQ2 pot confirm=0;Kir21 spec=0
C=CCSc1nc(N)c(C#N)c(-c2ccc(C)cc2)c1C#N	0	-	-	-
COc1ccc2nc(C)c3c(c2c1)OC(C(C)(Cl)Br)C3 (configuration not stated)	0	-	-	-
CCOc1ccccc1CN1CCNC(=O)C1CC(=O)N(C)C1CCOCC1 (configuration not stated)	0	-	-	-
Cc1[nH]n(-c2ccccc2)c(=O)c1C(=O)c1ccccc1	0	-	-	-
CCOc1ccc(OCCC(=O)N(CC)CC(=O)Nc2ccccc2C(F)(F)F)cc1	0	-	-	-
N/C(=N\OC(=O)CC1CCCCC1)c1cccc(Br)c1	0	7.8	0	0	CHO-K1 ctr=0;KCNQ1 sel pot=9.5;KCNQ2 pot confirm=21;Kir21 spec=0;KCNQ2 W236L pot=0
CCCCCCCCNc1ncnc2ccccc12	0	-	0	128%
O=C(Nc1ccnn1C1CCN(Cc2ccc(CO)o2)CC1)c1ccccc1	0	0	-	-
O=C1N/C(=N/O)S/C1=C/c1cccc([N+](=O)[O-])c1	0	0	-	-
CN(C)c1ccc(/C=C/c2ccc3ccccc3[n+]2C)cc1	0	-	0	0
CN(C)CC#CCOC(c1ccccc1)c1ccccc1	0	-	50.0%	0
COc1ccc(C(=O)CCN2CCN(c3ccc(OC)cc3)CC2)cc1	0	-	-	-
Oc1c(Br)cc(Br)cc1C=Nc1cccnc1	0	8.4	0	0	CHO-K1 ctr=0;KCNQ1 sel pot=0;KCNQ2 pot confirm=17;Kir21 spec=0;KCNQ2 W236L pot=0
CC(C)Cc1csc(NC(=O)c2ccc(Br)cc2)c1C(=O)O	0	6.1	0	126%	CHO-K1 ctr=6.1;KCNQ1 sel pot=16;KCNQ2 pot confirm=18;Kir21 spec=0;KCNQ2 W236L pot=0
Cc1cc(=O)oc2cc(OC(=O)c3ccco3)ccc12	0	0	0	0
CCCCc1ccc(NC(=S)NCc2ccccc2OC)cc1	0	-	-	-
COc1ccc(CC(=O)Nc2nc(C(C)(C)C)cs2)cc1	0	-	30%	0
C[C@]12C(=O)N(c3ccc(Cl)cc3)C(=O)N1[C@@H]1c3ccccc3OC[C@@H]1[C@H]2c1ccccc1	0	-	-	-
